Screen size: about 360,000 compounds; about 7,500 (2.1%) were called active. Roughly 8% stayed inconclusive and do not appear here. Calls follow the shape of the dose curve; as a rule, active = well fitted cell-killing curve with a large enough effect; inconclusive = small, poorly fitted or top-dose-only effect, or effect the other way, or another doubt; inactive = no such curve, though single readings can be large or run the other way. Only a selection was taken, and actives are over-represented in it overall.
Assay: qHTS for induction of synthetic lethality in tumor cells producing 2HG: qHTS for the HT-1080-IDH1KD cell line;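 as to activity, negative = toxicity: 0% = DMSO wells and -100% = cell-free medium wells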
Details: HT-1080 IDH1 knockdown viability, ATP luminescence, 48 h; series mostly up to 46.1 µM; activity, negative = toxicity: at the top concentration
Method in brief: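 Assay cells: HT-1080 with IDH1 knockdown, 750 per well, RPMI/5% FBS. Exposure: 48 h at 37 °C following 2 h pre-incubation. Read: CellTiter-Glo luminescence; fitted concentration-response, curve class assigned.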
Potency is read from the fitted curve at half-maximal effect.

SMILES | activity, negative = toxicity | Potency
C[C@@H]1CN([C@H](C)CO)C(=O)CCCn2nncc2CO[C@@H]1CN(C)S(=O)(=O)c1cccc(C#N)c1 | -7.06% (inactive) | –
Cc1ccc(S(=O)(=O)/N=C2\C=C(NS(=O)(=O)c3ccc(C)cc3)C(=O)c3ccccc32)cc1 | -6.93% (inactive) | –
Cc1cn([C@H]2C[C@H](O)[C@@H](/C=C/C(=O)NCCCc3ccccc3)O2)c(=O)[nH]c1=O | -2.08% (inactive) | –
COCC1CCCCN1C(=O)c1cc(COc2ccc(C)c(C)c2)on1 (stereo unspecified) | -3.35% (inactive) | –
CCc1ccc(C2C(C#N)=C(N)Oc3n[nH]c(CC(=O)OC)c32)cc1 (stereo unspecified) | 9.47% (inactive) | –
COc1cccc(/C=N/Nc2ncc(C(F)(F)F)cc2Cl)c1O | – | 9.2 µM (active)
O=C(COc1ccc(S(=O)(=O)Nc2cccc(C(F)(F)F)c2)cc1)N1CCOCC1 | -12.4% (inactive) | –
COc1ccc(/C=N/Nc2cc(N3CCOCC3)nc(C)n2)c(OC)c1 | -0.735% (inactive) | –
Nc1ncnc2c1ncn2[C@@H]1O[C@H](C(=O)NS(=O)(=O)c2c(Cl)nc3sccn23)[C@@H](O)[C@H]1O | 13.5% (inactive) | –
COc1ccc(S(=O)(=O)N2CCN(CC(=O)N3CCNC3=O)CC2)cc1OC | 6.33% (inactive) | –
CCNC(=O)C1CCCN(C(=O)c2ccc(OC)cc2OC)CC1 (stereo unspecified) | 10.3% (inactive) | –
CCCCN1C(=O)C(CC(=O)NC(c2ccccc2)c2ccccc2)CC(C(=O)N2CCOCC2)=C1C (stereo unspecified) | 0.317% (inactive) | –
Cc1[nH]n(C)c(=O)c1C(=O)c1c(-c2c(Cl)cccc2Cl)noc1C | – | 16.4 µM (active)
COc1ccc(OC)c(CN2C(=O)CCC2(C)c2nnnn2Cc2ccccc2)c1 (stereo unspecified) | 9.52% (inactive) | –
COc1ccc(-c2nn(-c3ccccc3)cc2C(=O)Nc2nccs2)cc1OC | -22.5% (inactive) | –
COc1cccc(/C=C/c2ccc3ccccc3n2)c1OC(C)=O | – | 11.6 µM (active)
CCOC(=O)CSC1=C(C#N)C(c2sccc2C)CC(=O)N1 (stereo unspecified) | – | 1.41 µM (active)
COC(=O)C[C@@H]1C=C[C@@H](NC(=O)c2ccc3c(c2)OCO3)[C@@H](CO)O1 | 23.1% (inactive) | –
O=C(Nc1ccccc1)c1ccccc1OCc1ccccc1 | 21% (inactive) | –
COc1cccc(OCc2cc(C(=O)N3CCN(C(=O)c4ccco4)CC3)no2)c1 | -1.71% (inactive) | –
CCOc1ccc(C(C)C)cc1S(=O)(=O)n1nc(C)cc1C | 6.39% (inactive) | –

SMILES | activity, negative = toxicity | Potency
O=C1c2ccccc2NC(c2ccc(-c3cccc(Cl)c3)o2)N1O (stereo unspecified) | – | 20 µM (active)
CCc1nc2c(OCCOc3ccccc3)cccn2c1N(C=O)Cc1ccc(OC)cc1 | -76.1% (inactive) | –
CCn1c(SCc2ccccc2)nc2cc(OC)c(OC)cc2c1=O | -15.2% (inactive) | –
CCC(=O)Nc1ccc2nc(C)n(Cc3ccccc3Cl)c(=O)c2c1 | 0.259% (inactive) | –
COc1ccccc1N1CCN(C(=O)c2ccc(Cl)c(S(=O)(=O)N3CCCC3)c2)CC1 | -0.548% (inactive) | –
Cc1ccc(Cc2c(-c3ccco3)nc3ccc(Cl)cn23)cc1 | – | 16.4 µM (active)
Cc1ccc(-c2ccc(CN3C(C(C)C)C(=O)N(Cc4cn(CCC5OCCCO5)nn4)CCS3(=O)=O)cc2)cc1 (stereo unspecified) | -7.51% (inactive) | –
Cn1nc(N)c2ncc(C(Cl)(Cl)Cl)nc21 | -5.53% (inactive) | –
Nc1nc2c(ncn2[C@@H]2O[C@H](CNS(=O)(=O)N3CCc4ccccc4C3)[C@@H](O)[C@H]2O)c(=O)[nH]1 | 25.9% (inactive) | –
COc1ccc(CC(N)c2csc(NC(=O)Nc3ccc(C(C)C)cc3)n2)cc1 (stereo unspecified) | – | 14.6 µM (active)
CCOC(=O)[C@]12CCCC=C1N(CCC1=CCCCC1)C(=O)[C@H](CC(=O)N1CCOCC1)C2 | -6.31% (inactive) | –
C[C@H]1CN([C@@H](C)CO)C(=O)CCCn2cc(nn2)CO[C@@H]1CN(C)S(=O)(=O)c1ccccc1C#N | 6.94% (inactive) | –
CC1(C2CC2)NC(=O)N(CC(=O)N2CCN(c3ccccc3F)CC2)C1=O (stereo unspecified) | -2.54% (inactive) | –
Cc1cccc(S(=O)(=O)N(C)C[C@H]2OCc3cnnn3CCCC(=O)N([C@@H](C)CO)C[C@H]2C)c1 | 6.99% (inactive) | –
COc1ccc(CNc2ncnc3ccccc23)cc1 | -4.12% (inactive) | –
CC(C)n1cnc2c(Nc3cccc(Cl)c3)nc(N(CCO)CCCO)nc21 | – | 14.6 µM (active)
O=C(NC1CCCCC1)C(c1cc2ccccc2o1)n1c(=O)c(-c2ccco2)nc2ccccc21 (stereo unspecified) | -16.8% (inactive) | –
CC(C)Cn1cc(-c2cncc3nccn23)cn1 | – | inactive
COc1cccc(-c2cc3nc(NCc4ccccc4OC)n(C)c(=O)c3s2)c1 | -4.35% (inactive) | –
CCOC(=O)N1CCN(C(=O)C2CCN(S(=O)(=O)c3cc(Cl)ccc3OCC)CC2)CC1 | 1.79% (inactive) | –
COc1cc(OC)cc(C(=O)N[C@H](C(=O)Nc2nc3ccccc3[nH]2)C(C)C)c1 | – | 1.3 µM (active)

SMILES | activity, negative = toxicity | Potency
COc1ccc(S(=O)(=O)/N=C2\C=C(NS(=O)(=O)c3ccccc3)C(=O)c3ccccc32)cc1 | – | 20.6 µM (active)
Cn1c(=O)c([N+](=O)[O-])c(Oc2ccccc2)c2ccccc21 | – | 23.1 µM (active)
O=C(/C=C/c1cn(-c2ccccc2)nc1-c1ccc2c(c1)OCCO2)NCCCN1CCOCC1 | – | 20.6 µM (active)
O=C(COC(=O)c1cccc(Cl)c1Cl)NC1CCCCCC1 | 9.61% (inactive) | –
Cc1ccc(-c2csc(-c3c[nH]c4ccccc34)n2)cc1 | -7.85% (inactive) | –
COc1cccc(NC(=O)CN(C)C(=O)c2cc(Cl)nc3ccccc23)c1 | -3.44% (inactive) | –
COc1ccc(CCC(=O)c2ccc(OC)cc2)cc1 | 5.62% (inactive) | –
CC(C)NC(=O)Nc1ccc2c(c1)C(=O)N([C@H](C)CO)C[C@H](C)[C@@H](CN(C)Cc1ccc(C(F)(F)F)cc1)OCCCC[C@@H](C)O2 | -29.9% (inactive) | –
CC(C)CN1CCC1(C)C(=O)Nc1ccc(OC(F)F)cc1 (stereo unspecified) | 2.39% (inactive) | –
CC(C)(C(=O)NO)c1ccccc1 | -20% (inactive) | –
Cn1c(CNC(=O)c2ccco2)nnc1SCC(=O)N1CCN(c2ccccc2)CC1 | 3.17% (inactive) | –
Cc1ccc(C(=O)N2CCCc3ccccc32)c(Cl)c1 | 0.883% (inactive) | –
CCCCC(O)C1=C[N+](=O)CC=C1 (stereo unspecified) | 2.6% (inactive) | –
CC(C)(C)C(=O)Cn1c(NCCO)nc2ccccc21 | 2.2% (inactive) | –
O=C(CCC(=O)N/N=C/c1ccc(Br)o1)N/N=C/c1ccc(Br)o1 | 7.46% (inactive) | –
O=C1NC(O)CCN1C1CC(O)C(CO)O1 (stereo unspecified) | 7.01% (inactive) | –
Cc1cc(C)cc(C(=O)NCCN2CCOCC2)c1 | 2.86% (inactive) | –
Oc1c(Br)cccc1/C=N/Nc1c(F)c(F)c(F)c(F)c1F | -0.347% (inactive) | –
CC1(C(=O)NCc2ccccc2)CSCC(=O)N1CCCN1CCOCC1 (stereo unspecified) | -9.76% (inactive) | –
